# In the library only some 9.4% were active in any assay of this set; here they are far more common.
# NPC1 promoter act = qHTS Assay for NPC1 Promoter Activators. Huh7 NPC1 promoter luciferase reporter, 24 h. Potency, µM (top dose mostly 9.22 µM), for inactives: at the highest dose activation, most hits filed as activators. hit rate 2.4% among 320,000. AID 485313, 2010; further: % of control where 0% means no effect; nearly all actives have a fitted effect of over 60% in size
#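 Huh7 reporter cells (NPC1 promoter driving luciferase) are dosed with compound for 24 h at 37 °C, 5% CO2; luciferase detection reagent is then added and luminescence measured after 10 min at ambient temperature.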
# FLuc modulator = qHTS profiling assay for firefly luciferase inhibitor/activator using purifed enzyme and Km concentrations of substrates (counterscreen for miR-21 project) | Potency, µM (doses to about 57.5 µM), for the others: top-dose activity change, negative = inhibition, usual class: inhibitors | Luciferin 4-monooxygenase (Photinus pyralis), P08659 | hit rate 6.9% among 360,000 | purified FLuc, Km substrates, luminescence inhibition | AID 588342, 2011;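 further: plate controls were vehicle for no effect and reference inhibitor for full effect; nearly all actives have a fitted effect of over 55% in size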
# Target sequence (P08659 whole entry, looked up): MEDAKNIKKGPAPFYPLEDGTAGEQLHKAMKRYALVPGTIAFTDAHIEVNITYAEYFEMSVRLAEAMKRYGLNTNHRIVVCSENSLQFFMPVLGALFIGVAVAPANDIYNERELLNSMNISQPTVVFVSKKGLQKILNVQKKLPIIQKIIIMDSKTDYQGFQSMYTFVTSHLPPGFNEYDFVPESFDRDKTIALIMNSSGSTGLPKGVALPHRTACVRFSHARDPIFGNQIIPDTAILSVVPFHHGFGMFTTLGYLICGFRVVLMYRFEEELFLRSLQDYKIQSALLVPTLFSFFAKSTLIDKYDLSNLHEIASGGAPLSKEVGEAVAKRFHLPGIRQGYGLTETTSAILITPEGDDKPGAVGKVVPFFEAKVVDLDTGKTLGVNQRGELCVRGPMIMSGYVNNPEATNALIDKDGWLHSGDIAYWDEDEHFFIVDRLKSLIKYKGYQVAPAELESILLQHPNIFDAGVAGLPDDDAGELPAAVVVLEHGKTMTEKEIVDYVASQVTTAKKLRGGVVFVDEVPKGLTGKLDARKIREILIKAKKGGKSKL
#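 Biochemical qHTS of compounds, final roughly 60 µM downward over six points, against 10 nM purified firefly luciferase using Km concentrations of substrates (10 uM D-luciferin, 10 uM ATP) in Tris acetate pH 7.5 buffer; luminescence output.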
# ELG1 genotox = qHTS screen for small molecules that induce genotoxicity in human embryonic kidney (HEK293T) cells expressing luciferase-tagged ELG1. Potency, µM (doses to about 46 µM), inactives show at the top dose activity change, positive = activation, usual class: activators. HEK293T ELG1-luciferase reporter, luminescence, 16 h. hit rate 1.3% among 330,000; further: % of control where 0% means no effect; nearly all actives have a fitted effect of over 60% in size
#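 Step 1: seed 2,000 HEK293T ELG1-luciferase cells per well. Step 2: add compound or DMSO, incubate 16 hr at 37 °C. Step 3: ONE-Glo, 30 min at room temperature, read luminescence.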
# SMN2 splice enh = qHTS Assay for Enhancers of SMN2 Splice Variant Expression; HEK293 SMN2-luciferase splicing reporter, luminescence, 30-36 h; Potency, µM (series often up to 46.1 µM), without a hit: top-dose activity change, positive = activation, usual class: activators; hit rate 2.8% among 210,000; further: % of control where 0% means no effect; nearly all actives have a fitted effect of over 55% in size
#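 HEK293 cells carry an SMN2 […]–luciferase reporter in which exon 7 inclusion puts luciferase in frame. Cells were plated 10-12 h before compound addition, then incubated 30-36 h at 37C. ONE-Glo luminescence was read; sodium butyrate at 4.5 mM final served as control.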
# Rab9 promoter act = qHTS Assay for Rab9 Promoter Activators | Huh7 Rab9 promoter-luciferase reporter, luminescence, 24 h | Potency, µM (top dose mostly 9.22 µM), inactives show at the top dose activation, negative = inhibition, hits mostly activators | hit rate 2.8% among 320,000 | AID 485297, 2010; further: % of control where 0% means no effect; nearly all actives have a fitted effect of over 60% in size
#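 Rab9 promoter-driven luciferase in stably transfected Huh7 cells; 1500 cells/well rested 2 h, exposed to compound in DMSO for 24 h at 37 °C, 5% CO2. Luminescence read 10 min after adding luciferase reagent at ambient temperature.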
# ELG1 DNA repair = qHTS screen for small molecules that inhibit ELG1-dependent DNA repair in human embryonic kidney (HEK293T) cells expressing luciferase-tagged ELG1 | Potency, µM (top dose mostly 46.1 µM), inactives show at the top dose activity change, negative = inhibition, actives largely listed as inhibitors | HEK293T ELG1-luciferase reporter, luminescence, 16 h; DNA damage induced by 5-fluorouridine | hit rate 2.3% among 330,000; further: on the % scale 0 is the no-effect control and ±100 the full control effect; nearly all actives have a fitted effect of over 55% in size
#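 Quantitative HTS, concentration-response format. 2,000 cells/well co-treated with 5-fluorouridine and compound, 16 hr in 5% CO2 at 37 °C; ONE-Glo luminescence read after 30 min.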
# Active calls of the source: *; u = inconclusive; x = no result shown; [ ] = another dose, or the depositor's remark. The call rests on the fitted dose curve; in most records, active means well fitted curve in the direction sought with a large enough effect; inconclusive means small, poorly fitted or top-dose-only effect, or another doubt; inactive means no such curve, though single readings can be large; an effect the other way counts as inactive or inconclusive. Potency means the concentration at half of the fitted maximal effect.
SMILES,NPC1 promoter act,FLuc modulator,ELG1 genotox,SMN2 splice enh,Rab9 promoter act,ELG1 DNA repair
COc1ccccc1C(=O)N1CCC(c2noc(-c3ccc(S(=O)(=O)N4CCCC4)cc3)n2)CC1,x,4%,x,-75%,x,x
Cc1csc(NC(=O)c2cn3ccccc3n2)n1,u,2.1µM*,0.73µM*,0.63µM*,u,u
COc1ccc(-n2c(=O)c3ccccc3n(CC(=O)NCCc3ccc(OC)c(OC)c3)c2=O)cc1,x,-1%,x,1%,x,x
CC(=O)c1cccc(NC(=O)CSc2nnc3ccc(-c4ccc(Cl)cc4)nn23)c1,x,-1%,x,x,x,x
COc1ccc(Nc2cc(C(=O)NC3CCCC3)c3ccccc3n2)c(OC)c1,-6%,u,-1%,-24%,3%,-3%
Cc1cc(/C([O-])=C(/C(=S)Nc2ccccc2)[n+]2ccccc2)c(C)n1-c1ccccc1,17%,12µM*,10µM*,0%,22%,u
O=C(Nc1ccc2c(c1)OCCO2)c1cccc(C(=O)Nc2ccc3c(c2)OCCO3)c1,4µM*,6.7µM*,14%,x,17%[1.84 µM],27%
CC(C)c1c(C(=O)N/N=C/c2ccsc2)nnn1-c1nonc1N,-8%,21µM*,4%,x,-1%,27%
O=[N+]([O-])c1ccc2oc(C3CCCCC3)nc2c1,15%,17µM*,u,x,u,u
CCOCN(C(=O)Cn1cnc2cc(C)c(C)cc21)c1c(C)cccc1CC,x,0%,x,-14%,x,x
Cc1ccc(Cn2c(SCC(=O)NCc3ccccc3Cl)nc3ccsc3c2=O)cc1,x,4%,x,x,x,x
Cc1ccc(NC(=O)CSc2ncc3c(n2)-c2ccccc2N(C)S3(=O)=O)c(Cl)c1,x,-9%,x,x,x,x
CCOc1ccc(-c2cc3c(=O)n(Cc4nc(-c5ccc(OCC)c(OC)c5)oc4C)ccn3n2)cc1Cl,x,-5%,x,-2%,x,x
CCCNC(=O)COCc1cc(-c2ccc(F)cc2)on1,x,-7%,x,x,x,x
Cc1ccc(NC(=S)NNc2ncc(C(F)(F)F)cc2Cl)cc1,-5%,-2%,-16%,-11%,-17%,u
CCc1[nH]nc(C(=O)N/N=C/c2ccncc2)c1C,2.8µM*,11µM*,23µM*,x,3.2µM*,u
O=C(N/N=C/C=C\c1ccccc1[N+](=O)[O-])c1cc(-c2ccccc2)nc2ccccc12,2%,12µM*,0%,0%,-5%,u
O=[N+]([O-])c1c(NCCO)cc(N2CCN(Cc3ccc4c(c3)OCO4)CC2)c2nonc12,-2%,0%,-6%,-22%,-1%,21µM*
COc1ccc(C(=O)Nc2ccc(NC(=O)c3cccs3)cc2)cc1Cl,-3%,2%,u,2%,-5%,u
CSc1ncccc1C(=O)Nc1ccc2nc(C)sc2c1,23%,17µM*,12%,x,1%,u
COc1ccc(OC)c(CCNC(=O)c2cc3c(s2)-c2c(C)cccc2OC3)c1,x,1%,x,5%,x,x
CC1CN(C(=O)c2cc([N+](=O)[O-])cc([N+](=O)[O-])c2)CC(C)O1 (stereo not drawn),u,15µM*,u,x,3.2µM*,u
O=C(Nc1ccc(F)cc1)c1ccc(CSc2ccccc2)o1,-1%,15µM*,7%,-4%,1%,u
COCC(=O)n1nc(NCc2ccc(OC)cc2)nc1NCc1ccc(OC)cc1,-2%,-15%,1%,11%,-1%,3%
O=C(c1ccco1)N1CCN(c2nc(-c3ccc(F)cc3)cs2)CC1,-2%,24µM*,-4%,x,10%,6%
SMILES,NPC1 promoter act,FLuc modulator,ELG1 genotox,SMN2 splice enh,Rab9 promoter act,ELG1 DNA repair
COc1ccc(N2CC(C(=O)Nc3ccccc3C(=O)NCc3ccco3)CC2=O)cc1 (stereo not drawn),-1%,5%,-4%,9%,-3%,u
COc1ccccc1N1CCN(C(=O)c2cc(-c3cccc(Cl)c3)on2)CC1,0%,5%,-2%,-12%,0%,-26%
COc1ccccc1OC(=O)CCN1c2ccccc2Sc2ccccc21,-4%,0%,2%,1%,-8%,3%
CN(C)/C=C/C(=O)c1cccc(Oc2ncccn2)c1,-2%,-1%,2%,-5%,1%,12%
NC(=O)c1nc(Nc2ccccc2)sc1NC(=O)c1ccccc1Br,x,-3%,x,x,x,x
CC1CCCC(C)N1CCCNC(=O)c1ccc2nc(N3CCOCC3)sc2c1 (stereo not drawn),0%,6%,10%,x,-1%,15%
COc1ccc(Nc2ncnc3scc(-c4ccc(OC)cc4)c23)cc1,-3%,-2%,-6%,-24%,-1%,12µM*
Cc1ccc(-c2nc(C)c(C(=O)O)s2)cc1,-14%,4.8µM*,u,x,u,u
Cc1cc(C(=O)NNC(=S)NC2CCCCC2)cs1,u,2%,11%,x,1.3µM*,u
CCCc1nnc(NC(=O)CCC(=O)N2CCN(Cc3ccc(OC)c(F)c3)CC2)s1,1%,6%,-3%,x,-5%,4%
Cn1cc(Br)c(C(=O)N/N=C/c2cccc(OC3CSC3)c2)n1,0%,19µM*,8%,6%,13%,u
CCOC(=O)c1ccc(Nc2nc(C(=O)OCC)nc3ccccc23)cc1,-5%,-1%,-10%,23%,2%,u
O=C(NCc1cccnc1)c1cn(-c2ccccc2)nc1-c1ccccc1,1%,21µM*,-3%,27%,-9%,4%
Cc1ccc(F)cc1NC(=O)CSc1nc(-c2cccs2)cc(C(F)(F)F)n1,x,4%,x,-1%,x,x
O=C(O)c1cccc(C(=O)Nc2cccc(NC(=O)C3CCCO3)c2)c1 (stereo not drawn),20%,2.1µM*,-6%,x,22%,u
CCc1ccc(NC(=O)C2CCN(c3ncnc4c3nc3n4CCCCC3)CC2)cc1,-2%,0%,0%,x,-3%,2.6µM*
C=CCC[C@@H](Cc1ccc(F)cc1)C(=O)OC[C@@H](Cc1c[nH]c2ccccc12)NC(=O)[C@@H](CC=C)CC(=O)NCCO,x,x,-8%,x,x,u
C=CCNc1oc(/C=C/c2ccccc2)nc1C#N,2.5µM*,4.8µM*,u,11µM*,2.2µM*,u
COc1ccccc1/C=N/NC(=S)NCc1ccco1,2%,-3%,-2%,x,1%,0%
c1cncc(CNc2ncnc3ccc(-c4ccco4)cc23)c1,1%,-6%,x,x,-1%,x
COc1ccc(/C=C(/C(=O)c2cccs2)N2C=CC=CC2=C(C#N)C#N)cc1,-11%,13µM*,u,x,1%,u
Cc1ccc(C(=O)c2ccc(N3CCOCC3)c(F)c2)cc1,19%,17µM*,9%,-39%,30%,u

# Source: PubChem
